# Measured values published in PubChem BioAssay (NCATS).
# Several values for one entry are separate records, joined by “and”; a condition that tells them apart may be missing. Equal values may be shown once. Results filed as inconclusive are left out. Where a call stands in place of a potency, no number is given. Activity calls are given as the source filed them. The call rests on the fitted dose curve; in most records, active means well fitted curve in the direction sought with a large enough effect; inconclusive means small, poorly fitted or top-dose-only effect, or another doubt; inactive means no such curve, though single readings can be large; an effect the other way counts as inactive or inconclusive.
# Columns and labels:
# [1] = biological target: Tumor susceptibility gene 101 protein (Homo sapiens) (UniProt Q99816); assay: qHTS Assay for Iinhibitors of HIV-1 Budding by Blocking the Interaction of PTAP/TSG101: Hit Validation (AID 651600); further: nearly all actives have a fitted effect of over 70% in size
# Summary of the method: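 Compounds are added to the Tsg101 binding domain (10 uM final) in pH 7.5 HEPES buffer. FITC-PTAP peptide follows at 50 nM final. After 20 min at r.t., polarized FITC emission is measured.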
# [2] = qHTS for Inhibitors of Ubiquitin-specific Protease USP2a Using CHOP2 as the Reporter: K633 Counterscreen (AID 652168)
# Summary of the method: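 Detection-system control: fluorescence of K48-linked DiUb-4IQF substrate (100 nM as added) tracked over time, Ex 525/Em 598, with pinned compounds and no enzyme, in pH 8 Tris buffer containing beta-mercaptoethanol and 0.05% Chaps.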
# [3] = qHTS for Inhibitors of Ubiquitin-specific Protease USP2a Using CHOP2 as the Reporter: Cytotox Assay (AID 652170); further: nearly all actives have a fitted effect of over 70% in size; further: potency means the concentration at half of the fitted maximal effect
# Summary of the method: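 Cytotoxicity read as ATP luminescence (CellTiter-Glo) after 72 hr compound treatment at 37 deg C. Cells: HCT116, 600/well in DMEM plus 10% FBS. Normalization between DMSO-treated cells and cell-free wells.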
# [4] = biological target: Ubiquitin carboxyl-terminal hydrolase 2 (Homo sapiens) (UniProt O75604); assay: qHTS for Inhibitors of Ubiquitin-specific Protease USP2a Using CHOP2 as the Reporter: K484 Substrate (AID 652173);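 further: cleavage of internally quenched K48 di-ubiquitin substrate measured as rising fluorescence over time; nearly all actives have a fitted effect of over 70% in size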; further: potency means the concentration at half of the fitted maximal effect
# Summary of the method: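 Kinetic fluorescence (Ex 525/Em 598) tracked cleavage of an internally quenched K48 di-ubiquitin substrate, added as a 100 nM solution. The enzyme was added as a 5 nM USP2 solution before compound pinning, with no-enzyme controls. Buffer: Tris pH 8, beta-mercaptoethanol, CHAPS.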
# [5] = Cell Proliferation Assay against the TMD8 Cell Line (AID 651645); settings: TMD8 DLBCL cell line proliferation/viability; at 46.1 µM (top of the series);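 further: cells exposed to compound for 48 h before reading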
# Summary of the method: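 500 TMD8 cells/well, RPMI + Glutamax, no phenol red, 5% FBS; cpd added immediately; 48 h, 37C, 5% CO2; CellTiter-Glo, luminescence. Controls: DMSO = 100%, bortezomib 9.2 uM final = 0%.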
# [6] = Cell Proliferation Assay against the HBL1 Cell Line (AID 651646); settings: HBL1 DLBCL cells; at 46.1 µM (top of the series);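 further: cells exposed to compound for 48 h before reading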
# Summary of the method: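 After a 48 h incubation of 500 HBL1 cells/well in phenol red-free RPMI plus 5% FBS, relative luciferase units from CellTiter-Glo gave percent activity against DMSO and 9.2 uM bortezomib (final) controls.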
# [7] = biological target: Tyrosine-protein kinase Yes (Homo sapiens) (UniProt P07947); assay: qHTS for small molecule inhibitors of Yes1 kinase: Primary Screen (AID 686947); further: nearly all actives have a fitted effect of over 60% in size
# Summary of the method: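 In this qHTS format, inhibition is expressed relative to DMSO controls with enzyme (maximum) and without enzyme (minimum). The 60 min room-temperature reaction uses 0.1 mM ATP, with ADP detected by luminescence.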
# [8] = qHTS for small molecule inhibitors of Yes1 kinase: Counter Assay (AID 686950);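 further: no kinase present so only ADP-Glo detection of a fixed ADP amount is tested; luminescence from ADP-Glo reporting ADP in a fixed ATP and ADP mixture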
# Summary of the method: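 Measuring interference with ADP-Glo, the assay ran 60 min at room temperature on an ATP/ADP mix lacking enzyme. Values were normalized to ATP-plus-ADP (maximum) and ATP-only (minimum) DMSO controls.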
# Chain of Tumor susceptibility gene 101 protein (Homo sapiens) (Q99816 whole entry, looked up, the tested form may be a part): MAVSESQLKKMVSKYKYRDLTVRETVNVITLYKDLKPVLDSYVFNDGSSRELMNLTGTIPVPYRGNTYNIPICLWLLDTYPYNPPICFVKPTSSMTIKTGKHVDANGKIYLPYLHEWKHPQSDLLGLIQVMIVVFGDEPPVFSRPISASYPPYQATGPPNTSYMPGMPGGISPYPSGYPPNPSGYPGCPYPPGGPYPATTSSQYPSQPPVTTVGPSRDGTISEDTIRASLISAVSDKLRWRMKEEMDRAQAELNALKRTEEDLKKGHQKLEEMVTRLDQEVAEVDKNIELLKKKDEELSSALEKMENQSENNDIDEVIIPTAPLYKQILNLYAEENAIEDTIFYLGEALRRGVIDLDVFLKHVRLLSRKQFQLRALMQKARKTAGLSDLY
# Chain of Ubiquitin carboxyl-terminal hydrolase 2 (Homo sapiens) (O75604 whole entry, looked up): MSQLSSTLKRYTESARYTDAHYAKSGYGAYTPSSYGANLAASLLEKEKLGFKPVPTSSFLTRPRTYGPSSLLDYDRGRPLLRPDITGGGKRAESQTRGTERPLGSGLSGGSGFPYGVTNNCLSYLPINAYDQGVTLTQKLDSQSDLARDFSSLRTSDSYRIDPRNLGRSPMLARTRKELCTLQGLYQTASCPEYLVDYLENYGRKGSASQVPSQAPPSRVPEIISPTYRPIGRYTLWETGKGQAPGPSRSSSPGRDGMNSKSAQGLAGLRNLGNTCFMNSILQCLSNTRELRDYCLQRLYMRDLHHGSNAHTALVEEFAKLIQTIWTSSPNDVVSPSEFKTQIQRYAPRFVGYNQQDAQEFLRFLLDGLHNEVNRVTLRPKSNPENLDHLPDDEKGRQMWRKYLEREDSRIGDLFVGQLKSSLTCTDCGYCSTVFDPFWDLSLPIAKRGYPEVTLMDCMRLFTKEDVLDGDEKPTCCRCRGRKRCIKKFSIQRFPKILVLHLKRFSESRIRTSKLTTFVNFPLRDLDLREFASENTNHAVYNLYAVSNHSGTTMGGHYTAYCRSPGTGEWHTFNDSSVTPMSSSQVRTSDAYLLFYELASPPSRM
# Chain of Tyrosine-protein kinase Yes (Homo sapiens) (P07947 whole entry, looked up): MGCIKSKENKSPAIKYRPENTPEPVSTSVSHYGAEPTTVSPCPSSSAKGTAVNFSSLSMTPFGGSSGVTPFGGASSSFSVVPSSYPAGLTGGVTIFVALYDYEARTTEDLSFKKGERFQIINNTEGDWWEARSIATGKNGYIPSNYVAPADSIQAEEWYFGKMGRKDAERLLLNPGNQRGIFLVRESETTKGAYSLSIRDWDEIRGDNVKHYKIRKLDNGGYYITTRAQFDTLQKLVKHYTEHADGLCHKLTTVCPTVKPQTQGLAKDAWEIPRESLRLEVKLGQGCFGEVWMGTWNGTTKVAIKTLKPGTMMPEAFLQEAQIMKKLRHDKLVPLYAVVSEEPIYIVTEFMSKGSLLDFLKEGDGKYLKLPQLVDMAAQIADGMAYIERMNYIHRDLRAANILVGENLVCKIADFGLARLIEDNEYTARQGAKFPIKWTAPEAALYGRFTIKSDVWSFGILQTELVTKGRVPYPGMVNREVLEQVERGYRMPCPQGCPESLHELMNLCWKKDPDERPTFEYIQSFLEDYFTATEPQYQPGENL
structure (smiles),measurement,setting,value
O=[N+]([O-])c1cc(Br)cc(/C=N/n2cnnc2)c1O,Potency,[1],inactive
Cc1ccc(-c2cc(C(=O)Nc3ccc(C(F)(F)F)cc3)c3ccccc3n2)cc1C,outcome,[2],inactive
same,Potency,[3],inactive
Cc1ccc(S(=O)(=O)Nc2cnccc2C(=O)NCCc2ccccc2)cc1,outcome,[2],inactive
same,Potency,[3],inactive
C1=C(c2ccc(-c3ccccc3)cc2)Nc2ncnn2C1c1ccco1 (configuration not stated),Potency,[1],inactive
O=C(Nc1nc(-c2ccccc2)cs1)c1ccncc1NS(=O)(=O)c1c(F)cc(F)cc1F,outcome,[2],inactive
same,Potency,[3],inactive
same,Potency,[4],3.43 µM (active)
C=C1C(=C/C=C2\CCC[C@]3(C)[C@@H]([C@H](C)/C=C/[C@H](C)C(C)C)CC[C@@H]23)C[C@@H](O)C[C@@H]1O,viability (% of control),[5],-0.788%
same,"viability, percent of control",[6],-0.446%
same,Potency,[7],inactive
same,outcome,[8],inactive
Cc1ccccc1-n1c(SCc2c(C)noc2C)nnc1-c1cccnc1,Potency,[1],inactive
O=C(O)c1ccc(-n2c(-c3ccc(Br)cc3)n[nH]c2=S)cc1,Potency,[1],inactive
CC(=O)Nc1ncc(S(=O)(=O)Nc2cnccc2C(=O)Nc2nc(-c3ccccc3)cs2)s1,outcome,[2],inactive
same,Potency,[3],inactive
same,Potency,[4],10.9 µM (active)
Nc1ccc(S(=O)(=O)Nc2cnccc2C(=O)Nc2nc(-c3ccccc3)cs2)cc1,outcome,[2],inactive
same,Potency,[3],inactive
same,Potency,[4],17.2 µM (active)
O=C(Nc1ccc(S(=O)(=O)Nc2ncc(-c3ccccc3)s2)cc1)c1ccc2ccccc2c1,outcome,[2],inactive
same,Potency,[3],inactive
same,Potency,[4],3.06 µM (active)
COC(=O)C1=CC[C@H](c2ccc(C)cc2)N(S(=O)(=O)c2ccc(C)cc2)[C@@H]1c1ccc(C(C)(C)C)cc1,Potency,[3],inactive
Cc1ccc(S(=O)(=O)Nc2cnccc2C(=O)Nc2nc(-c3ccco3)cs2)cc1,outcome,[2],inactive
same,Potency,[4],4.32 µM (active)
Cc1ccc(NC(=O)c2cc(-c3ccc(C)c(C)c3)nc3ccccc23)cc1,Potency,[3],inactive
Cc1ccc(-c2cc(C(=O)NC3CCCCC3)c3ccccc3n2)cc1C,Potency,[3],inactive
COc1ccc(C(=O)Nc2nc(-c3ccccc3)cs2)c(NS(=O)(=O)c2ccc(C)cc2)c1,outcome,[2],inactive
same,Potency,[3],13.2 µM (active)
same,Potency,[4],1.37 µM (active)
CCN(CC)C(=O)C1CCC(C(=O)Nc2ccc([S+](=O)([O-])Nc3nccs3)cc2)CC1 (configuration not stated),Potency,[3],inactive
same,Potency,[4],inactive
Cc1ccc(S(=O)(=O)Nc2cnccc2C(=O)Nc2nc(-c3ccccc3F)cs2)cc1,outcome,[2],inactive
same,Potency,[4],2.17 µM (active)
CCCc1ccc(C(=O)Nc2ccc(S(=O)(=O)Nc3nccs3)cc2)cc1,outcome,[2],inactive
same,Potency,[3],inactive
same,Potency,[4],21.7 µM (active)
Cc1ccc(S(=O)(=O)Nc2cnccc2C(=O)Nc2nc(-c3cnn(C)c3)cs2)cc1,outcome,[2],inactive
same,Potency,[3],inactive
same,Potency,[4],8.63 µM (active)
Cc1cccc(S(=O)(=O)Nc2cnccc2C(=O)Nc2nc(-c3ccccc3)cs2)c1,outcome,[2],inactive
same,Potency,[4],2.73 µM (active)
Cc1ccc(-c2cc(C(=O)Nc3ccc([N+](=O)[O-])cc3)c3ccccc3n2)cc1C,outcome,[2],inactive
same,Potency,[4],13.7 µM (active)
O=C(O)C1CCC(C(=O)Nc2ccc([S+](=O)([O-])Nc3nccs3)cc2)CC1 (configuration not stated),outcome,[2],inactive
same,Potency,[3],inactive
same,Potency,[4],inactive
Cc1ccc(-c2cc(C(=O)Nc3ccc(Cl)cc3)c3ccccc3n2)cc1C,Potency,[3],inactive
COCOC1CCC(C(=O)Nc2ccc([S+](=O)([O-])Nc3nccs3)cc2)CC1 (configuration not stated),outcome,[2],inactive
same,Potency,[3],inactive
same,Potency,[4],inactive
Cc1ccc(S(=O)(=O)Nc2cnccc2C(=O)Nc2nc(-c3cc4ccccc4o3)cs2)cc1,outcome,[2],inactive
same,Potency,[4],1.93 µM (active)
N#Cc1cnc(NS(=O)(=O)c2ccc(NC(=O)Cc3ccc(Cl)c(Cl)c3)cc2)s1,outcome,[2],inactive
same,Potency,[3],inactive
same,Potency,[4],3.43 µM (active)
O=C(Nc1nc(-c2ccccc2)cs1)c1ccncc1NS(=O)(=O)c1ccc(F)cc1,Potency,[3],inactive
same,Potency,[4],3.06 µM (active)
Cc1ccc(-c2cc(C(=O)Nc3ccc(C(N)=O)cc3)c3ccccc3n2)cc1C,outcome,[2],inactive
same,Potency,[4],21.7 µM (active)
O=C1CCCc2cc(S(=O)(=O)Nc3cnccc3C(=O)Nc3nc(-c4ccccc4)cs3)ccc2N1,outcome,[2],inactive
same,Potency,[3],inactive
same,Potency,[4],7.69 µM (active)
N#Cc1ccc(S(=O)(=O)Nc2cnccc2C(=O)Nc2nc(-c3ccccc3)cs2)cc1,outcome,[2],inactive
same,Potency,[3],inactive
same,Potency,[4],2.43 µM (active)
O=C(Nc1nc(-c2ccccc2)cs1)c1ccncc1NS(=O)(=O)c1ccccc1Cl,outcome,[2],inactive
same,Potency,[3],inactive
same,Potency,[4],1.53 µM (active)
N#Cc1cnc(N[S+](=O)([O-])c2ccc(Nc3nc(-c4ccccc4)cs3)cc2)s1,outcome,[2],inactive
same,Potency,[3],inactive
same,Potency,[4],inactive
CC(C)Cc1ccc(-c2csc(Nc3ccc(S(=O)(=O)Nc4nccs4)cc3)n2)cc1,outcome,[2],inactive
same,Potency,[3],inactive
same,Potency,[4],5.44 µM (active)
Cc1ccc(C(=O)Nc2ccc(S(=O)(=O)Nc3nccs3)cc2)cc1C,outcome,[2],inactive
same,Potency,[3],inactive
same,Potency,[4],24.3 µM (active)
Cc1ccc(S(=O)(=O)Nc2cnccc2C(=O)Nc2nc(-c3ccc(Oc4ccccc4)cc3)cs2)cc1,outcome,[2],inactive
same,Potency,[3],20.9 µM (active)
same,Potency,[4],2.17 µM (active)
Cc1ccc(-c2cc(C(=O)Nc3cccnc3)c3ccccc3n2)cc1C,Potency,[3],inactive
same,Potency,[4],19.3 µM (active)
O=C(Nc1ccc(S(=O)(=O)Nc2nccs2)cc1)c1ccnc2ccccc12,outcome,[2],inactive
same,Potency,[3],inactive
same,Potency,[4],21.7 µM (active)
Cc1ccc(S(=O)(=O)Nc2cnccc2C(=O)Nc2nc(-c3ccc(C)c(C)c3)cs2)cc1,outcome,[2],inactive
same,Potency,[4],2.73 µM (active)
O=C(Nc1ccc(S(=O)(=O)Nc2nccs2)cc1)c1ccc(-c2ccccc2)cc1,outcome,[2],inactive
same,Potency,[3],inactive
same,Potency,[4],24.3 µM (active)
CC(C)(C)NC(=O)N1CCC(C(=O)Nc2ccc([S+](=O)([O-])Nc3nccs3)cc2)CC1,Potency,[3],inactive
same,Potency,[4],inactive
Cc1ccc(S(=O)(=O)Nc2cnccc2C(=O)Nc2nc3ccccc3s2)cc1,outcome,[2],inactive
same,Potency,[3],inactive
same,Potency,[4],3.43 µM (active)
Cc1ccc(-c2cc(C(=O)Nc3cccc(S(=O)(=O)Nc4nccs4)c3)c3ccccc3n2)cc1C,Potency,[3],inactive
same,Potency,[4],3.06 µM (active)
Cc1ccc(S(=O)(=O)Nc2cnccc2C(=O)Nc2nc(-c3ccccc3)cs2)cc1,outcome,[2],inactive
same,Potency,[3],18.7 µM (active)
same,Potency,[4],2.17 µM (active) and 1.72 µM (active)
Cc1ccc(S(=O)(=O)Nc2ncccc2C(=O)Nc2nc(-c3ccccc3)cs2)cc1,outcome,[2],inactive
same,Potency,[4],3.43 µM (active)
O=C(Nc1nc(-c2ccccc2)cs1)c1ccncc1NS(=O)(=O)c1ccc2ccccc2c1,outcome,[2],inactive
same,Potency,[4],1.37 µM (active)
